High-throughput results from PubChem.
aSyn UTR act: Activators working through SNCA 5'UTR binding (MLPCN); alpha-synuclein 5'UTR reporter, activators screen; activity score, % (tested at 7.5 µM), hits read low; 300,000 compounds, 7.1% hits; AID 1814; in the data active means activity score below about -60%
A number is an active result; 0 = inactive. Not all results are given here.

SMILES	aSyn UTR act
COc1ccc(/C(N)=N/OC(=O)c2ccc(Br)o2)cc1	-155
COc1nc(-c2ccccc2)nnc1-c1ccccc1	-124
c1ccc2c(c1)Nc1cc3ccccc3cc1S2	-135
Cc1ccccc1Nc1nc(N)nc(CSc2nnnn2C)n1	-109.3
CCOC(=O)C1CCN(c2ncnc3c(C)csc23)CC1	-68.8
O=C(Cc1ccccc1[N+](=O)[O-])NCc1ccc2c(c1)OCO2	-123
O=C(O)c1ccc(/C=N/Nc2ncc(Cl)cc2Cl)cc1	-72
O=C(Nc1ccc(N2CCCC2)cc1)c1cc(Cl)ccc1Cl	-241
O=C(COc1ccccc1)Nc1ccc(Cl)cc1Cl	-154.4
Cn1c(-c2ccc(F)cc2)cnc1NCc1ccccc1F	-66
FC(F)(F)c1cccc(-c2ccc(-c3csnn3)o2)c1	-85
COc1cc(CO)ccc1OCc1ccc(Cl)nc1	-102
COc1ccc(C(=O)Nc2nc3ccccc3[nH]2)cc1	0
Cc1ccccc1OCC(=O)Nc1ccc2c(c1)OCCO2	-180
c1ccc(CSc2ccc(-c3cccnc3)nn2)nc1	-78
NC(=O)c1ccc(CSc2nc3ccccc3s2)cc1	-101
Cc1ccc(/C=C/C(=O)Nc2cc(C)on2)cc1	-226.9
Cc1ccc(-n2[nH]c(C)c(C=NCc3ccncc3)c2=O)cc1	-65.3
O=C(Nc1ccc2c(c1)OCCO2)c1cc(F)c(F)cc1Cl	-195
CC(C)c1cc(C(=O)Nc2ccc3c(c2)OCO3)no1	-172.7
O=C(OCC(F)(F)F)c1cccc(COc2ccc3ccccc3c2)c1	0
CC1(C)CN=c2s/c(=C\c3ccc(Cl)cc3)c(=O)n2C1	-111.3
O=c1nc2c(O)cccn2c2c1c(=O)[nH]c1ccccc12	-66
COC(=O)c1ccc(N=NN2CCCCCC2)cc1	-134
Cc1cc(C)c2nc(SCC(=O)N3CC(=O)Nc4ccccc43)c(C#N)cc2c1	0
SMILES	aSyn UTR act
O=C(NC(=S)Nc1ccc(N2CCOCC2)cc1)c1cccc(Cl)c1	-72.2
O=C1CC(c2ccco2)CC2=C1C1c3ccccc3C(=O)N1c1ccccc1N2 (centres undefined)	-114
Cc1cccc(N(C(=O)c2nsc(Cl)c2Cl)C(C(=O)NC2CCCC2)c2ccc(O)cc2)c1 (centres undefined)	-82
CSc1ncc(C(=O)Nc2ccc(C(C)=O)cc2)c(C)n1	-87
COc1ccc(/C=N/NC(=O)c2ccoc2C)cc1OC	-72.5
COc1ccc2nc(/N=C/c3c(C)[nH]n(-c4ccc(C)cc4)c3=O)sc2c1	-73.3
Cc1cc(=O)[nH]c(N/N=C/c2ccccc2Cl)n1	-76
Cc1ccc2nc(/N=C(\N)NC(=O)NC3CCCCC3)nc(C)c2c1	-149.4
COc1cccc(C2N=C(c3ccccc3C)NO2)c1OC (centres undefined)	-80
Cc1ccc(N/C=C/c2onc(C)c2[N+](=O)[O-])cc1	-134
CCOC(=O)C(C)Oc1cccc2c(=O)n(CC(=O)NCc3ccccc3)ccc12 (centres undefined)	0
Cc1noc(C)c1CSc1nc2[nH]ncc2c(=O)n1-c1ccccc1	0
O=c1[nH]c2cc3c(cc2cc1CN(Cc1nnnn1C1CCCC1)C1CCCC1)OCCO3	-79
COc1cc(CNC(=O)C2CC2)ccc1OCc1ccccc1	-96.8
CCc1ccc(C(=O)Nn2cnc3ccccc3c2=O)cc1	-150
CC(C)OC(=O)CSc1nc(N)c(C#N)cc1C#N	-118
O=[N+]([O-])c1ccc(F)cc1OCc1nc(-c2cccs2)no1	-177
O=C(Nc1ccccc1)Nc1csc2ccccc12	-165
O=Cc1cccc(OCc2cccc3ccccc23)c1	-117
Cc1cccc(OCc2cc(-c3ccccc3)no2)c1C	-112
CC(=O)Cc1nsc(Nc2ccc3c(c2)OCCO3)n1	-125
Cc1ccsc1/C=N/Nc1nc(Cl)c(Cl)cc1Cl	-162
Cc1ccc(OCC(=O)c2c[nH]c3ccccc23)c([N+](=O)[O-])n1	-67
CCNC(=S)N=Nc1c(O)[nH]c2ccc(C(C)C)cc12	0
COc1ccc(/C=C2\CCn3c2nc2ccccc2c3=O)cc1OC	-256
SMILES	aSyn UTR act
O=c1c2c3c(sc2nc2sc(CN4CCCCC4)cn12)CCCC3	-87
CC(C)CCn1nc(C(=O)Nc2nc3c(s2)CCCC3)c2ccccc2c1=O	0
Cc1ncoc1C(=O)Nc1cccc(Cl)c1	-92.1
O=c1n(Cc2ccccc2Cl)nc2n1-c1ccccc1SC2	-87
CC(C)CNC(=O)COC(=O)c1c2c(nc3ccccc13)/C(=C/c1cccs1)CC2	-110.2
CC1=NNC(=O)/C1=C\c1cn(-c2ccccc2)nc1-c1ccc(Cl)cc1	0
CCN(CCn1cccn1)C(=O)CCc1nnc(CCCc2ccccc2)o1	-122
Cc1ccccc1-c1nnc(CN2CCC(C)CC2)o1	-77
O=C(Nc1ccc(F)cc1)c1cc2cc(Cl)ccc2[nH]1	-62
COc1ccc(C(=O)Nc2ccc3c(c2)OCCO3)cc1[N+](=O)[O-]	-94.1
CCC(C)n1ncn(-c2ccc(N3CCN(c4ccc(OCC5COC(Cn6cncn6)(c6ccc(Cl)cc6Cl)O5)cc4)CC3)cc2)c1=O (centres undefined)	0
C=CCc1cccc(C=Nc2cccn3cc(-c4ccccc4)nc23)c1O	-88.5
COCCNC(=S)N/N=C(\C)c1cc2ccccc2o1	-117.4
S=C(NCc1ccc(Cl)c(Cl)c1)Nc1ccc2c(c1)OCO2	-110
COc1ccc(Cc2nc3ccc(C(=O)N4CCOCC4)cc3o2)cc1	-125
Cc1nc(C(=O)Nc2ccccc2)sc1C(=O)Nc1ccccc1	-166
Cc1ocnc1C(=O)Nc1ccc(Cl)cc1	-166.9
Fc1cccc(Cl)c1Cc1noc(/C=C/c2ccccc2)n1	-209
O=C(c1cn(-c2ccc(Cl)c(Cl)c2)nn1)C1CC1	-107
CCOC(=O)C(C)Oc1cccc2c(=O)n(CC(=O)NCc3ccc(F)cc3)ccc12 (centres undefined)	0
COc1ccc(Br)cc1/C=C/C(=O)Nc1ccc2ccccc2c1	-91.2
C(=N\Nc1nncc2ccccc12)/c1ccccc1	-74.9
COc1cccc(-c2noc(-c3ccoc3C)n2)c1	-212.5
O=C(NC12CC3CC(CC(C3)C1)C2)c1ccc(-c2ccc(Br)cc2)o1	-246
COc1cccc2cc(-c3ccnc(=S)[nH]3)oc12	-74
SMILES	aSyn UTR act
CC(=O)Nc1ccc(OCc2cccc3ccccc23)cc1	0
CC1=NN(c2ccccc2)C(=O)C1C(=O)C(=O)Nc1ccc(F)cc1 (centres undefined)	-168
Cc1csc(NC(=O)c2nc3nc(C)cc(C)n3n2)n1	-90
CCCNC(=O)OCCC12CC3CC(CC(C3)C1)C2	-92
Cc1cc(SC(C)C(=O)NCC(=O)Nc2ccc(F)c(F)c2F)nc2ccccc12 (centres undefined)	0
CN(C)c1ccc(N=Nc2nc3ccccc3n2C)cc1	-117
Nc1cc2nn(-c3ccccc3)nc2cc1Cl	-157
COc1ccccc1Oc1ncnc2c1cnn2-c1ccccc1	-115.4
O=C(c1ccccc1)[C@H]1[C@H](c2ccccc2)[C@@]2(N=C(c3ccccc3)OC2=O)C2c3ccccc3C=NN21 (some centres undefined)	-110
Cc1cc(C)nc(Nc2ccc(C)c([N+](=O)[O-])c2)n1	-99
CC(=O)c1ccc(NC(=O)CCc2c(C)nc3ncnn3c2C)cc1	-69
CC(/C=N/NC(=O)c1cnccn1)=C\c1ccco1	-117
CSc1nnc(NC(=O)c2ccco2)s1	-77
COc1ccc(-c2c(C)c3ccc(O)cc3oc2=O)cc1	-97
CS(=O)(=O)Oc1ccc2c(c1)O/C(=C\C=C\c1ccccc1)C2=O	-81
CCCc1ccc2oc(C(=O)NCCc3cnn(C)c3)c(C)c2c1	-182
N/C(=N\OC(=O)c1cccc(Cl)c1)c1cccnc1	-114
COc1ccc2c(c1)c(C(=O)N/N=C/c1ccc(Br)cc1)c(C)n2C	-116
CSc1nc(N)n2nc(-c3ccccc3)cc2n1	-119
O=C(Cc1ccccc1)NCc1ccc2c(c1)OCO2	-99
COc1ccc2cc(-c3[nH]ncc3CN3C[C@@H]4CCC[C@H]3C4)ccc2c1	-78
C=C(C)C(=O)Nc1nnc(-c2cccs2)s1	-94
CCOC(=O)N1CCN(C(=O)c2ccc3oc(CCCc4ccccc4)nc3c2)CC1	-150
N/C(=N\OC(=O)/C=C/c1ccccc1)c1ccccc1	-243
COc1ccc(NC(=O)O/N=C/c2ccccc2)cc1	-140
